# An excerpt weighted towards active compounds, which were near 5.3% of everything screened.
# HCV inhibitor – blocks hepatitis C virus; Huh7.5.1 HCVcc-Cre infection, luciferase reporter, 44 h; Potency, µM (doses to about 41.8 µM), inactives show at the highest dose activity change, negative = inhibition, usual class: inhibitors; 3.4% of 340,000 active; AID 651820; active means well fitted inhibition curve with a large enough effect; inconclusive means small, poorly fitted or top-dose-only effect, or another doubt; inactive means no such curve, though single readings can be large or run the other way
#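 Cells (1,000/well) were plated 4 h before compound, then infected with HCVcc-Cre virus (~0.5 moi). After 44 h further culture, infection was read as luciferase luminescence following a 15 min substrate incubation at room temperature.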
# VACV Venus inh – vaccinia inhibition (Venus reporter); 0.46% of 330,000 active; Vaccinia virus Venus reporter expression, fluorescence; Potency, µM (series often up to 36.5 µM), for inactives: top-dose activity change, negative = inhibition, usual class: inhibitors; calls by dose curve; tested in A549 cells; further: nearly all actives have a fitted effect of over 30% in size
# MARV entry inh – inhibitors of Marburg virus binding or cell entry; Marburg virus pseudotyped entry inhibition, cell reporter; AID 540276; 1.8% of 300,000 active; Potency, µM (series often up to 37.8 µM), for inactives: top-dose activity change, negative = inhibition, actives largely listed as inhibitors; calls by dose curve; tested in HEK293 cells
# VACV mCherry inh – inhibitors of vaccinia virus infection (mCherry reporter signal); Vaccinia virus mCherry reporter infection, fluorescence; Potency, µM (highest dose often 36.5 µM), inactives show top-dose activity change, negative = inhibition, actives largely listed as inhibitors; 0.63% of 310,000 active; AID 720579; calls by dose curve; tested in A549 cells; further: nearly all actives have a fitted effect of over 35% in size
# FMDV inh – antivirals against foot and mouth disease virus | FMDV antiviral cell-based qHTS | AID 1159524 | 1.2% of 410,000 active | Potency, µM (titrated, usually from 57.9 µM), for the others: at the highest dose activity change, negative = inhibition, hits mostly inhibitors; calls by dose curve; tested in HEK293T cells; further: read-out not given here; nearly all actives have a fitted effect of over 45% in size
# Lassa entry inh – Lassa virus entry inhibition; Lassa virus pseudotype entry inhibition, cell reporter; Potency, µM (titrated, usually from 37.9 µM), for the others: at the highest dose activity change, negative = inhibition, usual class: inhibitors; 1.2% of 300,000 active; calls by dose curve; tested in HEK293 cells; further: nearly all actives have a fitted effect of over 50% in size
# Active calls of the source: *; i = inactive; ? = inconclusive; . = no result given; [ ] = remark or other dose. On the % scale 0 is the no-effect control and ±100 the full control effect; potency means the concentration at half of the fitted maximal effect.
SMILES,HCV inhibitor,VACV Venus inh,MARV entry inh,VACV mCherry inh,FMDV inh,Lassa entry inh
Cc1ccc(CCNC(=O)CSCc2nc(-c3ccc(C)cc3)oc2C)cc1,.,-8.9%,10.4%[46.1 µM],i,-15.3%,-0.1%[46.1 µM]
CCOC(=O)c1c(-c2ccccc2)oc2ccc(OCC(O)CN(C)C)cc12 (configuration not stated),14.1µM*,?,?,?,-12.8%,?
COc1cc(NC(=O)c2cc3ccccc3cc2O)c(OC)cc1Cl,10µM*,.,.,.,12.6µM*,.
CCn1c(=O)cc(OCC(=O)N2CCN(c3cccc(C)c3C)CC2)c2ccccc21,.,-25.5%,23.6%[46.1 µM],-14.3%,20µM*,?
CN(Cc1ccc(OC(F)F)cc1)C(=O)c1cccc(S(=O)(=O)N2CCN(Cc3ccccc3)CC2)c1,5.62µM*,-21.5%,?,-20.4%,12.6µM*,?
OC(c1cc(-c2ccc(Cl)cc2)nc2ccccc12)C1CCCCN1 (configuration not stated),?,14.1µM*,.,?,?,.
COc1cc(OC)cc(C(=O)Nc2ccc3c(c2)CCCN3C(=O)c2cccs2)c1,14.1µM*,-11.9%,.,-17.1%,?,?
CC(C)(C)c1csc(NC(=O)C2COc3ccccc3O2)n1 (configuration not stated),-42.3%,-13.9%,?,-10.5%,13.3%,?
C=CCOc1nc2c(c(=O)n(C)c(=O)n2C)n1Cc1ccccc1,-5.8%,-13.8%,3.8%[46.1 µM],0.7%,?,-16.8%
CCN(CC)CCNC(=O)c1ccc(NC(=O)c2cn(-c3ccc(F)cc3)nc2-c2cccc(OC)c2)cc1,?,-22.7%,?,-21.6%,10.7%,?
Oc1ccc(Cc2ccccc2)c2cccnc12,?,?,?,?,-9.3%,-29.5%[46.1 µM]
O=C1/C(=C/c2cccnc2)SC(=S)N1C1CCS(=O)(=O)C1 (configuration not stated),0.9%,1.7%,?,-10.2%,14.1µM*,?
COc1ccccc1N1CCN(CCS(=O)(=O)c2cc(Cl)ccc2Cl)CC1,.,?,.,8.91µM*,-12.0%,.
Cc1cccc(OCC(=O)Nc2c(C(=O)N3CCN(c4ccccc4F)CC3)oc3ccccc23)c1,.,-6.9%,10µM*,-5.0%,51.6%,?
COc1cccc(NC(=O)c2oc3ccccc3c2NC(=O)c2cc3ccccc3o2)c1,.,-19.5%,?,-1.9%,-8.1%,7.0%[46.1 µM]
CC(=O)/C(N=Nc1cc2c(cc1[N+](=O)[O-])OCCO2)=C(\C)O,0.7%,0.4%,11.3%[46.1 µM],-0.4%,-4.6%,0.8%
Fc1ccc2[nH]c3c(N4CCN(C5CCCCC5)CC4)ncnc3c2c1,.,.,1.0%,.,.,.
C[C@H]1CN(Cc2ccccc2)C(=O)[C@H]1CC(=O)Nc1ccccc1,.,.,.,.,.,-9.2%[46.1 µM]
CC(=O)OC1CCC23C(=O)OC45CCC(C6=CC(=O)OC6)C4(C)CCC2C5CCC3(O)C1 (configuration not stated),.,1.26µM*,.,1.78µM*,0.0%,.
CN(N)c1ccc2c(C(F)(F)F)cc(C(F)(F)F)nc2n1,7.6%,-5.5%,22.9%[46.1 µM],-54.0%,-4.5%,10.9%
COc1c(C)cc(C(=O)C2CCCN(C(=O)c3ccc4[nH]ccc4c3)C2)cc1C (configuration not stated),-7.6%,-4.1%,-9.2%[46.1 µM],i,-15.8%,4.47µM*
CCOC(=O)C1CCN(C(=O)c2oc3ccc(S(=O)(=O)N4CC(C)CC(C)C4)cc3c2C)CC1 (configuration not stated),4.47µM*,.,?,.,-29.1%,-25.1%
Cc1cc2oc(C(=O)Nc3ccc(S(=O)(=O)N4CCCC(C)C4)cc3)cc(=O)c2cc1Cl (configuration not stated),1.2%,-12.1%,11.2µM*,10.9%,0.0%,?
Cn1cc(/C=N/n2cnc3scc(-c4ccccc4)c3c2=O)c2ccccc21,6.31µM*,?,?,?,-17.1%,-10.2%
COc1ccc(C2CC(c3ccccc3Br)=NN2c2ccc(S(N)(=O)=O)cc2)cc1 (configuration not stated),11.2µM*,?,.,?,0.0%,.
SMILES,HCV inhibitor,VACV Venus inh,MARV entry inh,VACV mCherry inh,FMDV inh,Lassa entry inh
CCOC(=O)/C=c1\s/c(=C(/C#N)C(=O)OCC)n(-c2ccccc2)c1=O,.,.,-6.1%[46.1 µM],.,.,.
C[C@H](NC(=O)OC(C)(C)C)[C@@H](O)c1ccco1,.,-7.5%,.,i,.,.
CN1/C(=C\C(=O)c2ccco2)C(C)(C)c2ccccc21,11.2µM*,22.1%,-35.5%,-17.1%,?,?
Cc1nn(-c2ccccc2)c(C)c1-c1nnc(C(F)(F)F)o1,-11.2%,.,.,.,-5.7%,.
CCCCCCCCCCOC(=O)Cn1c(COc2ccccc2OC)[n+](C)c2ccccc21,14.1µM*,14.1µM*,2.51µM*,?,?,?
Cc1cccc(OCCC(=O)Nc2ccc(C)c(S(=O)(=O)N3CCOCC3)c2)c1,12.6µM*,.,.,.,?,.
COc1cccc2[nH]c3c(N4CCC5(CC4)OCCO5)ncnc3c12,0.4%,.,.,.,-10.1%,.
Cc1cc(N/N=C/c2ccc(F)cc2)nc(-n2nc(C)cc2C)n1,2µM*,?,?,?,0.0%,?
CCCCN(C)CC(O)Cn1cc(/C=C/C(=O)c2ccc(C)cc2)c2ccccc21 (configuration not stated),12.6µM*,?,?,?,?,?
Nc1nc(-c2ccc3c(c2)NC(=O)CO3)cs1,?,-12.9%,-19.5%,-21.2%,10.0%,7.4%
Cc1cnc(C(=O)N2CCN(c3ccc(C(F)(F)F)cn3)CC2)cn1,2.9%,-11.6%,?,-16.6%,-22.3%,-2.0%
COc1ccc(CCNC(=O)CSc2nnc(-c3ccc(C)cc3)c(-c3ccc(C)cc3)n2)cc1OC,.,-13.6%,.,-19.4%,0.0%,-25.4%[46.1 µM]
CC(C)CN(C(=O)Cn1c(C(F)(F)F)nc2ccccc21)c1c(N)n(Cc2ccccc2)c(=O)[nH]c1=O,-5.6%,.,4.5%,.,-16.7%,.
Cc1cccc(OCC(O)CN2CC2)c1 (configuration not stated),.,-14.1%,.,-0.5%,-1.5%,.
C(=Nc1ccc(/C=C/c2ccnc3ccccc23)cc1)c1ccc2c(c1)OCO2,.,-8.8%,.,-1.1%,.,.
Cn1c(SCc2ccccc2)nnc1C1CCCN(Cc2cccc3ncccc23)C1 (configuration not stated),.,-6.6%,.,-8.7%,-11.4%,.
COC(=O)C1=C(c2ccc(OCc3ccccc3)cc2)C[C@@H]2CC[C@H]1N2C(=O)NCc1ccc(C(C)(C)C)cc1,.,?,.,-29.4%,-23.3%,.
Cc1nc2c(OCc3ccc(F)c(F)c3)cccn2c1N(C)C(=O)CCC1CCCC1,.,-19.0%,.,0.0%,?,.

# Screening results as filed in PubChem BioAssay.
